# Test results from PubChem BioAssay (NCI).
# This is part of a sample that, as a whole, favours compounds with a hit. Of some 79,000 tested, about 15% had one in any assay. Values without a mark were called inactive. Calls of active or inactive are those of the source. Cut-off read from the data, not from the text of the source: active = growth inhibition above about 70%; inactive = the rest.
# How the values were obtained:
# [1] = NCI Yeast Anticancer Drug Screen. Data for the rad52 strain (AID 147);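 note: 0% = growth of vehicle-treated control cultures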; conditions: S. cerevisiae rad52 mutant growth inhibition, hits give high values
# Outline: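 Genetically altered yeast (DNA damage repair defect) treated with compound; inhibition calculated relative to vehicle.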
# [2] = NCI Yeast Anticancer Drug Screen. Data for the wt1 strain (AID 149);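 note: 0% = growth of vehicle-treated wt1 cultures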; conditions: S. cerevisiae wt1 strain (SPY 50644) growth inhibition, hits give high values
# Outline: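 Yeast wt1 strain exposed to compounds; growth inhibition measured relative to vehicle-treated controls.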
# [3] = NCI Yeast Anticancer Drug Screen. Data for the rad50EPP+ strain (AID 151);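 note: 0% = growth of vehicle-treated control cultures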; conditions: S. cerevisiae rad50 mutant strain, hits give high values
# Outline: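 Strain rad50EPP+; compound exposure; % growth inhibition vs vehicle.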
# [4] = NCI Yeast Anticancer Drug Screen. Data for the mgt1 strain (AID 153); conditions: S. cerevisiae mgt1 mutant growth inhibition, hits give high values
# Outline: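 Read-out: yeast growth inhibition vs vehicle control. Strain mgt1, drawn from a panel altered in DNA damage repair or cell cycle control.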
# [5] = NCI Yeast Anticancer Drug Screen. Data for the rad50 strain (AID 155);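 note: 0% = growth of vehicle-only cultures of the same strain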; conditions: S. cerevisiae rad50 strain growth inhibition, hits give high values
# Outline: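 Yeast carrying a defined DNA repair defect were exposed to test compounds, and growth was compared with vehicle-treated controls to give percent inhibition.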
# [6] = NCI Yeast Anticancer Drug Screen. Data for the mec2-1 strain (AID 157); conditions: S. cerevisiae mec2-1 strain, hits give high values
# Outline: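 Cells of the genetically defined mec2-1 yeast strain are incubated with test compound. Inhibition of growth is calculated against vehicle-treated controls.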
# [7] = NCI Yeast Anticancer Drug Screen. Data for the rad14 strain (AID 159);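 note: 0% = growth of vehicle-treated control cultures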; conditions: S. cerevisiae rad14 strain growth inhibition, hits give high values
# Outline: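 Yeast cells carrying a defined DNA-repair defect were exposed to compounds, and growth inhibition was calculated relative to vehicle-treated control cultures.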
# [8] = NCI Yeast Anticancer Drug Screen. Data for the sgs1 mgt1 strain (AID 161);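 note: 0% = growth of cultures given vehicle only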; conditions: S. cerevisiae sgs1 mgt1 strain, hits give high values
# Outline: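 Read-out: growth inhibition vs vehicle controls. Cells: mutant yeast strain deficient in DNA damage repair.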
# [9] = NCI Yeast Anticancer Drug Screen. Data for the CLN2oe strain (AID 163);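 note: 0% = growth of vehicle-only control cultures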; conditions: S. cerevisiae CLN2oe strain, hits give high values
# Outline: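 Strain altered in cell-cycle control, incubated with compound; growth compared to solvent-treated controls.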
# [10] = NCI Yeast Anticancer Drug Screen. Data for the cln2 rad14 strain (AID 165);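 note: 0% = growth equal to vehicle treated cultures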; conditions: S. cerevisiae cln2 rad14 strain, hits give high values
# Outline: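 The screen exposed genetically defined yeast (cln2 rad14) to test compounds and scored growth inhibition relative to vehicle-treated controls.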
# [11] = NCI Yeast Anticancer Drug Screen. Data for the bub3 strain (AID 167); conditions: S. cerevisiae bub3 mutant strain, hits give high values
# Outline: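 Compounds were applied to a genetically altered yeast strain carrying a cell-cycle control defect. Growth inhibition was scored against vehicle-treated controls.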
# [12] = NCI Yeast Anticancer Drug Screen. Data for the wt2 strain (AID 169);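 note: 0% = growth of vehicle-treated yeast cultures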; conditions: S. cerevisiae wt2 strain growth inhibition, hits give high values
# Outline: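 Steps: yeast strain treated with compound; growth recorded; inhibition calculated relative to cultures given vehicle alone.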
# [13] = NCI Yeast Anticancer Drug Screen. Data for the mlh1 strain (AID 171);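 note: 0% = growth of vehicle-treated control cultures of the same strain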; conditions: S. cerevisiae mlh1 strain growth inhibition, hits give high values
# Outline: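 Yeast screen: mutant strain plus compound, growth scored against vehicle control wells.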
# [14] = NCI Yeast Anticancer Drug Screen. Data for the sgs1 strain (AID 173);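 note: 0% = growth of vehicle-only control cultures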; conditions: S. cerevisiae sgs1 mutant, hits give high values
# Outline: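 Inhibition of yeast growth served as the measure. The mutant strain was treated with each compound, and growth was normalised to cultures receiving vehicle alone.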
# [15] = NCI Yeast Anticancer Drug Screen. Data for the mlh1 rad18 strain (AID 175); conditions: S. cerevisiae mlh1 rad18 strain growth inhibition, hits give high values
# Outline: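 Compound-treated yeast growth, normalised to vehicle controls. Strain bears defined DNA repair mutations.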
# [16] = NCI Yeast Anticancer Drug Screen. Data for the rad18 strain (AID 177); conditions: S. cerevisiae rad18 mutant growth inhibition, hits give high values
# Outline: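 Inhibition values reflect reduced yeast growth compared with vehicle-treated controls, using a strain engineered with a DNA damage repair defect.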
# [17] = at 5.0 µM (retest, dose inferred, filed as 0.5)
# [18] = at 50.0 µM (retest, dose inferred, filed as 5.0)
structure (smiles),measurement,setting,value
O=C1Nc2ccccc2/C1=C/COc1ccccc1,growth inhibition,[1]; at 1.2 µM,1%
same,growth inhibition,[1]; at 3.7 µM,8%
same,growth inhibition,[1]; at 11.0 µM,27%
same,growth inhibition,[1]; at 33.0 µM,90% (active)
same,growth inhibition,[1]; at 100.0 µM,98% (active)
same,growth inhibition,[2]; at 1.2 µM,-1%
same,growth inhibition,[2]; at 3.7 µM,-1%
same,growth inhibition,[2]; at 11.0 µM,9%
same,growth inhibition,[2]; at 33.0 µM,62%
same,growth inhibition,[2]; at 100.0 µM,97% (active)
same,growth inhibition,[3]; at 1.2 µM,21%
same,growth inhibition,[3]; at 3.7 µM,58%
same,growth inhibition,[3]; at 11.0 µM,92% (active)
same,growth inhibition,[3]; at 33.0 µM,97% (active)
same,growth inhibition,[3]; at 100.0 µM,98% (active)
same,growth inhibition,[4]; at 1.2 µM,-1%
same,growth inhibition,[4]; at 3.7 µM,1%
same,growth inhibition,[4]; at 11.0 µM,19%
same,growth inhibition,[4]; at 33.0 µM,93% (active)
same,growth inhibition,[4]; at 100.0 µM,99% (active)
same,growth inhibition,[5]; at 1.2 µM,2%
same,growth inhibition,[5]; at 3.7 µM,4%
same,growth inhibition,[5]; [17],28%
same,growth inhibition,[5]; at 11.0 µM,20%
same,growth inhibition,[5]; at 33.0 µM,71% (active)
same,growth inhibition,[5]; [18],99% (active)
same,growth inhibition,[5]; at 50.0 µM,99.5% (active)
same,growth inhibition,[5]; at 100.0 µM,98% (active)
same,growth inhibition,[6]; at 1.2 µM,-2%
same,growth inhibition,[6]; at 3.7 µM,6%
same,growth inhibition,[6]; [17],13%
same,growth inhibition,[6]; at 11.0 µM,23%
same,growth inhibition,[6]; at 33.0 µM,97% (active)
same,growth inhibition,[6]; [18],99% (active)
same,growth inhibition,[6]; at 50.0 µM,99.5% (active)
same,growth inhibition,[6]; at 100.0 µM,99% (active)
same,growth inhibition,[7]; at 1.2 µM,0%
same,growth inhibition,[7]; at 3.7 µM,5%
same,growth inhibition,[7]; at 11.0 µM,20%
same,growth inhibition,[7]; at 33.0 µM,97% (active)
same,growth inhibition,[7]; at 100.0 µM,99% (active)
same,growth inhibition,[8]; [17],26%
same,growth inhibition,[8]; [18],99% (active)
same,growth inhibition,[8]; at 50.0 µM,99.6% (active)
same,growth inhibition,[9]; at 1.2 µM,0%
same,growth inhibition,[9]; at 3.7 µM,2%
same,growth inhibition,[9]; at 11.0 µM,15%
same,growth inhibition,[9]; at 33.0 µM,39%
same,growth inhibition,[9]; at 100.0 µM,98% (active)
same,growth inhibition,[10]; [17],7%
same,growth inhibition,[10]; [18],99% (active)
same,growth inhibition,[10]; at 50.0 µM,98.2% (active)
same,growth inhibition,[11]; at 1.2 µM,-3%
same,growth inhibition,[11]; at 3.7 µM,0%
same,growth inhibition,[11]; [17],2%
same,growth inhibition,[11]; at 11.0 µM,13%
same,growth inhibition,[11]; at 33.0 µM,96% (active)
same,growth inhibition,[11]; [18],99% (active)
same,growth inhibition,[11]; at 50.0 µM,99.8% (active)
same,growth inhibition,[11]; at 100.0 µM,98% (active)
same,growth inhibition,[12]; at 1.2 µM,-2%
same,growth inhibition,[12]; at 3.7 µM,1%
same,growth inhibition,[12]; at 11.0 µM,15%
same,growth inhibition,[12]; at 33.0 µM,88% (active)
same,growth inhibition,[12]; at 100.0 µM,99% (active)
same,growth inhibition,[13]; at 1.2 µM,-4%
same,growth inhibition,[13]; at 3.7 µM,-1%
same,growth inhibition,[13]; at 11.0 µM,17%
same,growth inhibition,[13]; at 33.0 µM,89% (active)
same,growth inhibition,[13]; at 100.0 µM,99% (active)
same,growth inhibition,[14]; at 1.2 µM,1%
same,growth inhibition,[14]; at 3.7 µM,11%
same,growth inhibition,[14]; at 11.0 µM,45%
same,growth inhibition,[14]; at 33.0 µM,98% (active)
same,growth inhibition,[14]; at 100.0 µM,99% (active)
same,growth inhibition,[15]; [17],20%
same,growth inhibition,[15]; [18],99% (active)
same,growth inhibition,[15]; at 50.0 µM,99.5% (active)
same,growth inhibition,[16]; at 1.2 µM,0%
same,growth inhibition,[16]; at 3.7 µM,4%
same,growth inhibition,[16]; at 11.0 µM,16%
same,growth inhibition,[16]; at 33.0 µM,81% (active)
same,growth inhibition,[16]; at 100.0 µM,98% (active)
C[CH2][Sn]([CH2]C)([O]C(=O)C(OC(C)=O)c1ccccc1)[O]C(=O)C(OC(C)=O)c1ccccc1 (stereo unspecified),growth inhibition,[1]; at 1.2 µM,3%
same,growth inhibition,[1]; at 3.7 µM,3%
same,growth inhibition,[1]; at 11.0 µM,15%
same,growth inhibition,[1]; at 33.0 µM,71% (active)
same,growth inhibition,[1]; at 100.0 µM,92% (active)
same,growth inhibition,[2]; at 1.2 µM,0%
same,growth inhibition,[2]; at 3.7 µM,0%
same,growth inhibition,[2]; at 11.0 µM,5%
same,growth inhibition,[2]; at 33.0 µM,47%
same,growth inhibition,[2]; at 100.0 µM,91% (active)
same,growth inhibition,[3]; at 1.2 µM,0%
same,growth inhibition,[3]; at 3.7 µM,2%
same,growth inhibition,[3]; at 11.0 µM,7%
same,growth inhibition,[3]; at 33.0 µM,9%
same,growth inhibition,[3]; at 100.0 µM,9%
same,growth inhibition,[4]; at 1.2 µM,0%
same,growth inhibition,[4]; at 3.7 µM,0%
same,growth inhibition,[4]; at 11.0 µM,4%
same,growth inhibition,[4]; at 33.0 µM,49%
same,growth inhibition,[4]; at 100.0 µM,93% (active)
same,growth inhibition,[5]; at 1.2 µM,-4%
same,growth inhibition,[5]; at 3.7 µM,4%
same,growth inhibition,[5]; [17],13%
same,growth inhibition,[5]; at 11.0 µM,-2%
same,growth inhibition,[5]; at 33.0 µM,67%
same,growth inhibition,[5]; [18],25%
same,growth inhibition,[5]; at 50.0 µM,37.7%
same,growth inhibition,[5]; at 100.0 µM,91% (active)
same,growth inhibition,[6]; at 1.2 µM,1%
same,growth inhibition,[6]; at 3.7 µM,5%
same,growth inhibition,[6]; [17],-13%
same,growth inhibition,[6]; at 11.0 µM,14%
same,growth inhibition,[6]; at 33.0 µM,65%
same,growth inhibition,[6]; [18],6%
same,growth inhibition,[6]; at 50.0 µM,35.1%
same,growth inhibition,[6]; at 100.0 µM,91% (active)
same,growth inhibition,[7]; at 1.2 µM,-2%
same,growth inhibition,[7]; at 3.7 µM,-3%
same,growth inhibition,[7]; at 11.0 µM,2%
same,growth inhibition,[7]; at 33.0 µM,14%
same,growth inhibition,[7]; at 100.0 µM,57%
same,growth inhibition,[8]; [17],7%
same,growth inhibition,[8]; [18],10%
same,growth inhibition,[8]; at 50.0 µM,20.5%
same,growth inhibition,[9]; at 1.2 µM,-15%
same,growth inhibition,[9]; at 3.7 µM,-3%
same,growth inhibition,[9]; at 11.0 µM,4%
same,growth inhibition,[9]; at 33.0 µM,47%
same,growth inhibition,[9]; at 100.0 µM,90% (active)
same,growth inhibition,[10]; [17],8%
same,growth inhibition,[10]; [18],44%
same,growth inhibition,[10]; at 50.0 µM,-23.2%
same,growth inhibition,[11]; at 1.2 µM,1%
same,growth inhibition,[11]; at 3.7 µM,4%
same,growth inhibition,[11]; [17],-13%
same,growth inhibition,[11]; at 11.0 µM,12%
same,growth inhibition,[11]; at 33.0 µM,53%
same,growth inhibition,[11]; [18],54%
same,growth inhibition,[11]; at 50.0 µM,54.4%
same,growth inhibition,[11]; at 100.0 µM,88% (active)
same,growth inhibition,[12]; at 1.2 µM,-1%
same,growth inhibition,[12]; at 3.7 µM,-2%
same,growth inhibition,[12]; at 11.0 µM,1%
same,growth inhibition,[12]; at 33.0 µM,57%
same,growth inhibition,[12]; at 100.0 µM,93% (active)
same,growth inhibition,[13]; at 1.2 µM,1%
same,growth inhibition,[13]; at 3.7 µM,0%
same,growth inhibition,[13]; at 11.0 µM,4%
same,growth inhibition,[13]; at 33.0 µM,47%
same,growth inhibition,[13]; at 100.0 µM,93% (active)
same,growth inhibition,[14]; at 1.2 µM,-1%
same,growth inhibition,[14]; at 3.7 µM,4%
same,growth inhibition,[14]; at 11.0 µM,15%
same,growth inhibition,[14]; at 33.0 µM,78% (active)
same,growth inhibition,[14]; at 100.0 µM,94% (active)
same,growth inhibition,[15]; [17],2%
same,growth inhibition,[15]; [18],10%
same,growth inhibition,[15]; at 50.0 µM,18.4%
same,growth inhibition,[16]; at 1.2 µM,4%
same,growth inhibition,[16]; at 3.7 µM,16%
same,growth inhibition,[16]; at 11.0 µM,37%
same,growth inhibition,[16]; at 33.0 µM,77% (active)
same,growth inhibition,[16]; at 100.0 µM,92% (active)
